About 79,000 compounds went through this panel and 15% of them were active in at least one assay; those are over-represented in the sample as a whole. Unmarked numbers belong to inactive results. The source made the active and inactive calls. Cut-off read from the data, not from the text of the source: active = growth inhibition above about 70%; inactive = the rest.

Assay [1] in a line: NCI Yeast Anticancer Drug Screen. Data for the rad50 strain (AID 155).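 Note: 0% = growth of vehicle-only cultures of the same strain.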 The conditions noted are these: S. cerevisiae rad50 strain growth inhibition; at 50.0 µM; hits give high values. Summed up:
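Growth of the mutant yeast was measured after compound exposure and referenced to vehicle-treated cultures.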

Assay [2] in a line: NCI Yeast Anticancer Drug Screen. Data for the mec2-1 strain (AID 157). The conditions noted are these: S. cerevisiae mec2-1 strain, at 50.0 µM, hits give high values. Summed up: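 Test agents were screened against the mec2-1 yeast strain, with defined DNA repair or cell cycle alteration. Growth was scored as inhibition against vehicle-only controls.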
Assay [3] is described as follows: NCI Yeast Anticancer Drug Screen. Data for the sgs1 mgt1 strain (AID 161).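 Note: 0% = growth of cultures given vehicle only.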 The conditions noted are these: S. cerevisiae sgs1 mgt1 strain, at 50.0 µM, hits give high values. The method in brief:
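Mutant yeast exposed to compound; growth scored against vehicle-only wells.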

Assay [4] in a line: NCI Yeast Anticancer Drug Screen. Data for the cln2 rad14 strain (AID 165).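 Note: 0% = growth equal to vehicle treated cultures.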 The conditions noted are these: S. cerevisiae cln2 rad14 strain, at 50.0 µM, hits give high values. Summed up: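 Growth of compound-exposed yeast (cln2 rad14 genotype) measured and expressed as inhibition relative to vehicle.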
A short description of assay [5]: NCI Yeast Anticancer Drug Screen. Data for the bub3 strain (AID 167). The conditions noted are these: S. cerevisiae bub3 mutant strain, at 50.0 µM, hits give high values. The method in brief:
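Whole-cell yeast assay. The mutant strain was incubated with compounds, and growth inhibition was determined by comparison with vehicle-treated cells.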

Assay [6] is described as follows: NCI Yeast Anticancer Drug Screen. Data for the mlh1 rad18 strain (AID 175). The conditions noted are these: S. cerevisiae mlh1 rad18 strain growth inhibition; at 50.0 µM; hits give high values. The method in brief: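 In this whole-cell yeast screen, a strain with altered DNA damage repair is challenged with compound, and its growth is measured against matched vehicle-treated controls.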

With `CN(NC(=O)/C(=C\c1ccccc1Cl)NC(=O)c1ccccc1)c1cn[nH]c(=O)c1Cl`, the growth inhibition in assay [1] is -13.2%; in assay [2], -11.8%; in assay [3] it was -16.4%; in assay [4] it was 9.1%; in assay [5] it was -3.75%; in assay [6], -6.85%.

As to `CC1(C)OC1(C(=O)C=[N+]=[N-])c1ccccc1` (stereo not given), the growth inhibition in assay [1] was -14.8%; in assay [2] it was -17.8%; in assay [3], -23.9%; in assay [4] it was -15.8%; in assay [5] it was -13.6%; in assay [6], -29.4%.

Regarding `C=CCNC(=S)N1c2ccccc2NC(=O)CC1C` (stereo not given), the growth inhibition is -45.8% in assay [1]; -9.2% in assay [2]; -20.4% in assay [3]; 13.4% in assay [4]; 13.1% in assay [5]; -15.4% in assay [6].

With `CCOc1ccc2c(c1)C(C)(C)CCC2(C)C`, the growth inhibition in assay [1] is 3.55%; in assay [2], -7.75%; in assay [3], -5.9%; in assay [4], -38.5%; in assay [5], 1.4%; in assay [6] it was 6.05%.

`CN(C)c1ccc(C2(c3ccc(N(C)C)cc3)NNC(=O)c3ccccc32)cc1`: the growth inhibition was 17.2% in assay [1]; 7.95% in assay [2]; 9.35% in assay [3]; 12.7% in assay [4]; 21.1% in assay [5]; -0.3% in assay [6].

For `OCC(O)C(O)C(O)c1nn(-c2ccc(Cl)cc2)c2nc3cc(Cl)c(Cl)cc3nc12` (stereo not given), the growth inhibition in assay [1] was 1.85%; in assay [2], -28.6%; in assay [3], -33.9%; in assay [4], 15.4%; in assay [5], 4.4%; in assay [6] it was 0.85%.

Take `CN(C)CCCN=C(N)N`: the growth inhibition in assay [1] was 1.25%; in assay [2] it was -20.9%; in assay [3], -23.9%; in assay [4] it was 20.4%; in assay [5], -57.5%; in assay [6], -4.1%.

For the molecule `Cc1onc(-c2ccccc2)c1NC(=O)OCc1ccc(-c2cc(C(F)(F)F)cc(C(F)(F)F)c2)o1`, the growth inhibition in assay [1] was -0.4%; in assay [2], -14.9%; in assay [3], -2.65%; in assay [4] it was 9.7%; in assay [5], 4.4%; in assay [6] it was 11.8%.

Turning to `CCCCC(CC)COCCC(=O)O` (stereo not given), the growth inhibition in assay [1] is -9.55%; in assay [2], -8.55%; in assay [3], -4.25%; in assay [4], -55.9%; in assay [5], -19.8%; in assay [6], -18.8%.

Regarding `CC1CC=CCC1(C(=O)O)C(=O)O` (stereo not given), the growth inhibition was 0.6% in assay [1]; 10.1% in assay [2]; -10.2% in assay [3]; -2.05% in assay [4]; -21.6% in assay [5]; -24.1% in assay [6].

Take `O=C(Nc1ccc(Cl)cc1)Nc1nnc(-c2ccccc2Br)o1`: the growth inhibition in assay [1] is 15.6%; in assay [2], 18.6%; in assay [3] it was 19.2%; in assay [4], -15.4%; in assay [5] it was -22.6%; in assay [6], 8.3%.

In the case of `C[C@H]1CC[C@@]2(OC1)O[C@H]1C[C@H]3[C@@H]4CC[C@@H]5C[C@@H](OC6OC(CO)C(O)C(O)C6OC6OC(CO)C(O)C(O)C6O)CC[C@]5(C)[C@H]4CC[C@]3(C)[C@H]1[C@@H]2C` (stereo not given in full), the growth inhibition was 54.2% in assay [1]; 68.4% in assay [2]; 37.8% in assay [3]; 19.3% in assay [4]; -16.2% in assay [5]; 90.5% (active) in assay [6].

For the molecule `Cc1cccc(C(=O)NC(C)C)c1`, the growth inhibition in assay [1] was -7.75%; in assay [2], -40%; in assay [3], -5.9%; in assay [4] it was 15.8%; in assay [5], -4.95%; in assay [6] it was -19.6%.

For the molecule `C1CCSCCCCSCCCCSCCCCSC1`, the growth inhibition in assay [1] was 20.4%; in assay [2], 18%; in assay [3], 23.4%; in assay [4] it was 6.5%; in assay [5], 16.9%; in assay [6], 35.8%.

On to `NC12CC3CC(C1)CC(C(=O)O)(C3)C2`, for which the growth inhibition was 1.65% in assay [1]; 3.05% in assay [2]; -2.75% in assay [3]; 3.45% in assay [4]; 6.7% in assay [5]; -7.1% in assay [6].

For the molecule `CCOC(=O)/C(=C/c1ccc(N(CCC#N)CCC#N)cc1C)NC(=O)/C=C/c1ccccc1`, the growth inhibition in assay [1] was -2.25%; in assay [2], -5.85%; in assay [3], -16.2%; in assay [4], -20.6%; in assay [5], -25.4%; in assay [6], -9.65%.

Consider `Cc1ccc(S(=O)(=O)/C(=C/c2ccccc2)CC(=O)c2ccccc2)cc1`, for which the growth inhibition in assay [1] is 9.05%; in assay [2] it was 6.55%; in assay [3], -22.1%; in assay [4] it was -18.4%; in assay [5], 11.1%; in assay [6] it was 17%.

Take `O=c1[nH]cc(O)c(=O)[nH]1`: the growth inhibition in assay [1] was -25.1%; in assay [2], -41.3%; in assay [3], -8.95%; in assay [4] it was 12.7%; in assay [5] it was -17.8%; in assay [6] it was 6.4%.

For the molecule `CCOc1ccnc2c(OC)c(C)c3nc4ccccc4nc3c12`, the growth inhibition is 7.6% in assay [1]; -13.2% in assay [2]; -4.65% in assay [3]; 13.6% in assay [4]; -7.3% in assay [5]; 91% (active) in assay [6].

For the molecule `COc1cc(C)c2c([N+](=O)[O-])cc([N+](=O)[O-])c(OC)c2n1`, the growth inhibition in assay [1] is 12%; in assay [2], 17.9%; in assay [3] it was 4%; in assay [4], 3.85%; in assay [5], -10.2%; in assay [6], 7.05%.
